GLS inhibitor: blocks human kidney-isoform glutaminase activity. O94925. GLS enzymatic activity, qHTS titration. Potency, µM (highest dose often 45.5 µM), for the others: at the top dose activity change, negative = inhibition, most hits filed as inhibitors. actives 0.21% (n = 410,000); also: % is scaled to controls: 0 for no effect and ±100 for the full control effect
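hKGA in 45 mM KH2PO4 (pH 8.2), 0.02% Tween-20 with compound, then 1mM L-Glutamine (stock as added) plus glutamate oxidase/HRP/Amplex red coupling mix. Fluorescence read initially and after 30 min at RT; signal change reflects glutamate formation.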
HP1b chromo inh: blocks HP1-beta chromodomain binding to methylated histone tails | P83916 | Potency, µM (titrated, usually from 114 µM), without a hit: at the highest dose activity change, negative = inhibition, usual class: inhibitors | AID 540317 | AlphaScreen HP1-beta / biotin-H3K9me3 peptide binding | actives 0.56% (n = 390,000); also: nearly all actives have a fitted effect of over 70% in size
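Compound inhibition of the preformed complex between 50 nM HP1-beta and 50 nM biotinylated H3K9me3 peptide was read by AlphaScreen. Buffer was PBS pH 7.4 with 0.01% Tween-20. Incubations ran 30 min at room temperature, with 10 ug/mL donor/acceptor beads.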
JMJD2A Tudor inh: JMJD2A Tudor domain (human) inhibition; AlphaScreen JMJD2A-Tudor / H3K4me3 peptide binding; Potency, µM (doses to about 114 µM), for inactives: top-dose activity change, negative = inhibition, usual class: inhibitors; actives 4.4% (n = 390,000); AID 504339; also: % is scaled to controls: 0 for no effect and ±100 for the full control effect; nearly all actives have a fitted effect of over 50% in size
Target sequence (O75164 whole entry, looked up, the tested form may be a part): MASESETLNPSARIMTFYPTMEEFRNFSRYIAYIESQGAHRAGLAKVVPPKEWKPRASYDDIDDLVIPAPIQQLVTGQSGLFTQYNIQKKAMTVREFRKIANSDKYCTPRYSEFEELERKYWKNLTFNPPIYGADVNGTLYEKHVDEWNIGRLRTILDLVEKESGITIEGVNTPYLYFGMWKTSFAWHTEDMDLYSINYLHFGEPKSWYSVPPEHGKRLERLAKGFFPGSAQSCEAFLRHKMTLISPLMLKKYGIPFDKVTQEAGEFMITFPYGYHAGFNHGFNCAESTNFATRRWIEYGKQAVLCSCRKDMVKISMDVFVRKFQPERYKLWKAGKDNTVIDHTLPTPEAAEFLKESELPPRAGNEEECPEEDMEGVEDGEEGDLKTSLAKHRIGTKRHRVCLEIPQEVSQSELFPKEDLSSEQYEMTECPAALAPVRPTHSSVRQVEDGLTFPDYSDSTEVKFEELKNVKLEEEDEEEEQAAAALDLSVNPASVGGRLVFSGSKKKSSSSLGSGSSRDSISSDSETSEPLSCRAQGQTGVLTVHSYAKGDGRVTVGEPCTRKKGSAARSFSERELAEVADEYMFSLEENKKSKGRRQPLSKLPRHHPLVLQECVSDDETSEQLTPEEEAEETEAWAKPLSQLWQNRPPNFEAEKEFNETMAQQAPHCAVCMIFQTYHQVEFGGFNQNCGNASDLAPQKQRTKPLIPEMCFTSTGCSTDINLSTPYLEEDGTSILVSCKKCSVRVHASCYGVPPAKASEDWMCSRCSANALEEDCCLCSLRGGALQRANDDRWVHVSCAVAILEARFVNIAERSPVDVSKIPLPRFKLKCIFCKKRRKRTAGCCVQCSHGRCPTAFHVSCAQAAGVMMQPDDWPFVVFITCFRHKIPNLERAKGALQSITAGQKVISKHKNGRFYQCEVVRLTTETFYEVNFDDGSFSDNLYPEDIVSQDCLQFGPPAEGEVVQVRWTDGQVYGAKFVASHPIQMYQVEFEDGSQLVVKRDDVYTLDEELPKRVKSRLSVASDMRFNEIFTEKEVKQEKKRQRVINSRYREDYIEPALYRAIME
G9a block: blocks human histone lysine methyltransferase G9a | G9a H3K9 monomethylation, AlphaScreen, 2 h | actives 8.8% (n = 350,000) | Potency, µM (doses to about 102 µM), inactives show at the top dose activity, negative = inhibition, most hits filed as inhibitors | AID 504332; also: % is scaled to controls: 0 for no effect and ±100 for the full control effect; nearly all actives have a fitted effect of over 75% in size
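Chemiluminescent proximity detection of H3K9 monomethylation, read after 10 min bead incubation in the dark. Reaction: 20 nM G9a, 500 nM biotin-H3K9 peptide, 20 uM SAM cofactor, 2 h, room temperature, following 15 min enzyme-compound preincubation.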
BAZ2B inh: BAZ2B (human) inhibition; AlphaScreen BAZ2B-H3K14Ac peptide displacement; Potency, µM (top dose mostly 114 µM), for inactives: at the highest dose activity change, negative = inhibition, actives largely listed as inhibitors; actives 4.4% (n = 360,000); also: % is scaled to controls: 0 for no effect and ±100 for the full control effect; nearly all actives have a fitted effect of over 60% in size
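Multi-concentration screen (max 110 uM) measuring displacement of acetylated histone H3 peptide from BAZ2B by AlphaScreen, using 50 nM protein, 50 nM peptide and 10 ug/mL streptavidin donor plus Ni-chelate acceptor beads.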
* = called active by the depositor; u = inconclusive; x = no result shown; [ ] = dose if it differs, or a comment. The list is not random: actives were taken first. Their share in the collection is about 10%. Calls follow the shape of the dose curve; as a rule, active = well fitted curve in the direction sought with a large enough effect; inconclusive = small, poorly fitted or top-dose-only effect, or another doubt; inactive = no such curve, though single readings can be large; an effect the other way counts as inactive or inconclusive. Potency is read from the fitted curve at half-maximal effect.

SMILES	GLS inhibitor	HP1b chromo inh	JMJD2A Tudor inh	G9a block	BAZ2B inh
O=C(OCC#CCSc1nnc(-c2cc3ccccc3cc2O)o1)c1ccc(F)cc1	x	x	-14%	x	x
c1ccc(-c2nc3cnccn3c2Nc2ccc3c(c2)OCCO3)cc1	u	u	45µM*	u	u
NNC(=O)c1cncn1-c1ccc(F)cc1	-2%	57%	u	0%	50µM*
CC(=O)c1ccc(N(C(=O)CNC(=O)c2ccco2)C(C(=O)NCC2CCCO2)c2ccccc2)cc1 (stereo unspecified)	10%	22%	-20%	u	u
COc1ccc(S(N)(=O)=O)cc1C(=O)NCCCN1CCN(c2ccccc2OC)CC1	27%	16%	-9%	-15%	-1%
CCOC(=O)c1c(-c2cccc([N+](=O)[O-])c2)csc1NC(=O)C1CC1	2%	-9%	-28%	-11%[2.33 µM]	-36%
COc1ccccc1CNCc1cc(OC)c(OC)c(OC)c1	1%	71µM*	40µM*	7.9µM*	79µM*
COc1ccccc1Nc1nc(-c2c(C)[nH]c3ccccc23)cs1	-1%	u	50µM*	14µM*	40µM*
Cc1ccc2nc(NCc3ccco3)c(C=NCc3ccco3)c(=O)n2c1	1%	31%	1%	3%[59 µM]	50µM*
COc1cc(C)cc(C(=O)C=Cc2ccccc2)c1O	-12%	u	56µM*	x	x
O=C(COC(=O)c1ccccn1)Nc1ccccc1OC(F)F	1%	20%	56µM*	4%	50µM*
COc1ccc(S(=O)(=O)/N=C2/NC(=O)/C(=C/c3ccco3)S2)cc1	5%	12%	u	u	u
CCCCOC(=O)Nc1nnc(-c2ccccc2OC)s1	8%	27%	-21%	-8%[59 µM]	x
OC(COC(c1ccc(F)cc1)c1ccc(F)cc1)CN1CCCC(C(F)(F)F)C1 (stereo unspecified)	13%	u	3.5µM*	11µM*	50µM*
CCOC(=O)c1nc(Nc2ccc(Nc3ccccc3)cc2)c2ccccc2n1	15%	u	28µM*	u	16µM*
CC(C)(C)c1ccc(-c2cc(N)n[nH]2)cc1	24%	22%	u	-35%[59 µM]	-28%
CC1CC(C(F)(F)C(F)(F)F)n2nc(C(=O)O)cc2N1 (stereo unspecified)	16µM*	17%	-18%	3%[59 µM]	u
COc1ccc(NC(=O)C2CCN(S(=O)(=O)c3cccc4cccnc34)CC2)cc1	1%	47%	-30%	u	-15%
COc1ccc(C(OCC(O)CN2CCC(O)CC2)c2ccc(OC)cc2)cc1 (stereo unspecified)	-3%	-2%	-18%	-13%	-14%
O=C(/C(=C/O)N=Nc1cccc(C(F)(F)F)c1)c1ccccc1	-1%	u	45µM*	45µM*	25µM*
Cc1cc(C(=O)Nc2ccc(Nc3ccccc3)cc2)ccc1[N+](=O)[O-]	16µM*	22µM*	10µM*	8%[0.501 µM]	-25%
Cc1ccc(NC(=O)CCCCCNS(=O)(=O)c2ccc(C)cc2)cc1	5%	17%	18%	22%	1%
CC(Cc1ccccc1)(NC(=O)CN)c1ccccc1 (stereo unspecified)	x	x	x	18%[59 µM]	79µM*
CC(c1ccccc1)n1c(-c2ccc(Cl)cc2)n[nH]c1=S (stereo unspecified)	-21%	33%	-34%	x	-35%
COc1ccccc1NC(=O)CSc1nnc(-c2ccccn2)n1Cc1ccco1	-12%	-15%	56µM*	u	u
SMILES	GLS inhibitor	HP1b chromo inh	JMJD2A Tudor inh	G9a block	BAZ2B inh
O=c1cnc2ccccc2n1Cc1ccccc1	15%	x	x	x	x
O=C(O)c1ccccc1Nc1ccc([N+](=O)[O-])c2nonc12	7%	u	-31%	45µM*	40µM*
COc1ccc(-c2nc(CNC(=O)NC3CCCCC3)c(C)o2)c(OC)c1	6%	30%	4%	-5%[12.7 µM]	-17%
COCCCn1c(C(=O)Nc2ccc3c(c2)OCO3)cc2c(=O)n3ccccc3nc21	u	10%	25µM*	-5%	-4%
COC(=O)c1ccc(Sc2ccccc2NS(=O)(=O)c2ccc(NC(C)=O)cc2)nc1	-4%	4%	-17%	-40%[59 µM]	0%
COc1cc(NS(=O)(=O)c2ccc(NC(=O)c3ccc(S(=O)(=O)N4CCCC4)cc3)cc2)ncn1	x	x	x	-33%	4%
CN(C)CCN=Cc1c(O)n(Cc2ccc3c(c2)OCO3)c(=O)c2ccccc12	2%	-28%	u	50µM*	u
Cc1cccc(C(=O)n2c(=S)nc3cc(C)ccn32)c1	-2%	-15%	40µM*	7.9µM*	-40%
CSc1ccccc1NC(=O)CSCc1ccc(C)cc1	-5%	131%	100%	x	103%
Cc1ccc(NC(=O)N2CCC(=O)N2)cc1	31%	1%	32µM*	u	-37%
CCCC(=O)Nc1sc(C)c(-c2ccc(C(C)CC)cc2)c1C#N (stereo unspecified)	1%	16%	-11%	6%	-37%
Cn1c(=O)n(C)c2cc(NS(=O)(=O)c3ccc(Br)cc3)c(NCc3ccccc3)cc21	45%	-1%	u	u	-28%
COc1ccc2ccccc2c1C1CC(=O)N2CN(Cc3ccco3)CSC2=C1C#N (stereo unspecified)	-1%	u	u	0.56µM*	-27%
Cc1noc(C)c1CN1C(=O)NC2(CCc3ccccc3C2)C1=O (stereo unspecified)	-2%	20%	-8%[57.1 µM]	-14%[59 µM]	10%
COc1ccc(/C=C/C(=O)NCc2ccccn2)cc1	13%	41%	11%	4%[59 µM]	5%
O=C(C[n+]1cc(Br)cc(Br)c1)c1ccccc1	-9%	1%	-13%	-22%	-2%
COC(=O)/C=C/C(=O)Nc1cccnc1	3%	15%	-5%	50µM*	12%
COc1ccc(C)cc1S(=O)(=O)N1CCc2ccccc2C1	6%	51%	2%	x	-10%
CC1CN(S(=O)(=O)c2cccc(C(=O)Nc3ccc(S(=O)(=O)NC4=NCCCCC4)cc3)c2)CC(C)O1 (stereo unspecified)	-10%	12%	-18%	18µM*	0%
COc1ccc(S(=O)(=O)Nc2cc3c4c(c2)CC(=O)N4CCC3)cc1	7%	-4%	-16%	32µM*	-20%
O=C(O)c1[nH]c2ccccc2c1CC(=O)N1CCOCC1	12%	27%	-12%	-11%[2.33 µM]	-6%
CN(C)C(=O)c1ccc(-c2cncnc2NCCc2cnc[nH]2)cc1	x	x	x	-2%[0.501 µM]	x
